Test [1] is described as follows: NCI Yeast Anticancer Drug Screen. Data for the rad50 strain (AID 155).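 Further: 0% = growth of vehicle-only cultures of the same strain.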 The note with it: S. cerevisiae rad50 strain growth inhibition, hits give high values. The method in brief:
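Growth of the mutant yeast was measured after compound exposure and referenced to vehicle-treated cultures.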

A short description of test [2]: NCI Yeast Anticancer Drug Screen. Data for the mec2-1 strain (AID 157). The note with it: S. cerevisiae mec2-1 strain, hits give high values. In short, it runs like this:
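Growth inhibition is read against vehicle-treated controls after compound exposure of the mec2-1 yeast strain, which is defective in DNA damage repair or cell cycle control.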

The nature of test [3]: NCI Yeast Anticancer Drug Screen. Data for the sgs1 mgt1 strain (AID 161).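 Further: 0% = growth of cultures given vehicle only.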 The note with it: S. cerevisiae sgs1 mgt1 strain, hits give high values. In short, it runs like this: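 This yeast growth screen uses a strain with defined DNA-repair lesions; compound-treated growth is compared with vehicle-treated growth.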
Test [4] is described as follows: NCI Yeast Anticancer Drug Screen. Data for the cln2 rad14 strain (AID 165).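 Further: 0% = growth equal to vehicle treated cultures.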 The note with it: S. cerevisiae cln2 rad14 strain, hits give high values. In short, it runs like this: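 Growth inhibition, relative to vehicle-treated controls, is the read-out. The test organism is a yeast strain with defined genetic alterations, cln2 rad14.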
The nature of test [5]: NCI Yeast Anticancer Drug Screen. Data for the bub3 strain (AID 167). As to conditions: S. cerevisiae bub3 mutant strain, hits give high values. In short, it runs like this: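 Whole-cell yeast assay. The mutant strain was incubated with compounds, and growth inhibition was determined by comparison with vehicle-treated cells.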
Test [6] is described as follows: NCI Yeast Anticancer Drug Screen. Data for the mlh1 rad18 strain (AID 175). As to conditions: S. cerevisiae mlh1 rad18 strain growth inhibition, hits give high values. In short, it runs like this:
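Cells of a genetically altered yeast strain, deficient in DNA damage repair, were treated with compound. Their growth was then compared with that of vehicle-treated cultures to give inhibition.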

[7] abbreviates: at 5.0 µM (retest, dose inferred, filed as 0.5).
Setting [8] is: at 50.0 µM (retest, dose inferred, filed as 5.0).

The results in this text go back to PubChem BioAssay (NCI).

Several values for one entry are separate records, joined by “and”; a condition that tells them apart may be missing. Equal entries are not always repeated. Compounds without any hit were thinned out: in the full panel of roughly 79,000, 15% have a hit. Unmarked numbers belong to inactive results. Activity calls are given as the source filed them. No stated cut-off is given here; in the data, active means growth inhibition above about 70%; inactive means the rest.

For the compound `Clc1ccc(CCN2CCOCC2)c(Cl)c1`, the growth inhibition is 4% in test [1] (setting [7]); 27% in test [1] (setting [8]); 62.9% in test [1] (at 50.0 µM); 0% in test [2] (setting [7]); 16% in test [2] (setting [8]); 34.1% in test [2] (at 50.0 µM). Moreover, the growth inhibition was 0% in test [3] (setting [7]); 42% in test [3] (setting [8]); 54.4% in test [3] (at 50.0 µM); 31% in test [4] (setting [7]); 30% in test [4] (setting [8]); 58.5% in test [4] (at 50.0 µM). Also, the growth inhibition in test [5] (setting [7]) is 23%; in test [5] (setting [8]) it was 54%; in test [5] (at 50.0 µM) it was 34.5%; in test [6] (setting [7]), 5%; in test [6] (setting [8]), 55%; in test [6] (at 50.0 µM), 64.9%.

For the compound `O=[N+]([O-])C(Br)(Br)CCC(Br)(Br)[N+](=O)[O-]`, the growth inhibition was 99% (active) in test [1] (setting [7]); 99% (active) in test [1] (setting [8]); 99.5% (active) in test [1] (at 50.0 µM); 99% (active) in test [2] (setting [7]); 100% (active) in test [2] (setting [8]); 99.8% (active) in test [2] (at 50.0 µM). The growth inhibition in test [3] (setting [7]) was 99% (active); in test [3] (setting [8]) it was 99% (active); in test [3] (at 50.0 µM) it was 52.4%; in test [4] (setting [7]), 100% (active); in test [4] (setting [8]), 99% (active); in test [4] (at 50.0 µM), 81.3% (active). Also, the growth inhibition in test [5] (setting [7]) is 100% (active); in test [5] (setting [8]) it was 100% (active); in test [5] (at 50.0 µM), 99.7% (active); in test [6] (setting [7]) it was 99% (active); in test [6] (setting [8]), 99% (active); in test [6] (at 50.0 µM), 99.5% (active).

For the compound `[Se]C(=NCc1ccccc1)NCc1ccccc1`, the growth inhibition in test [1] (setting [7]) was 29%; in test [1] (setting [8]) it was 61%; in test [1] (at 50.0 µM), 93.3% (active); in test [2] (setting [7]) it was 4%; in test [2] (setting [8]), 15%; in test [2] (at 50.0 µM) it was 6.1%. Besides, the growth inhibition in test [3] (setting [7]) is 2%; in test [3] (setting [8]) it was 19%; in test [3] (at 50.0 µM), 19.2%; in test [4] (setting [7]), -1%; in test [4] (setting [8]), -7%; in test [4] (at 50.0 µM) it was -102%. In addition, the growth inhibition was 3% in test [5] (setting [7]); 18% in test [5] (setting [8]); 46.2% in test [5] (at 50.0 µM); 8% in test [6] (setting [7]); 29% in test [6] (setting [8]); 52.4% in test [6] (at 50.0 µM).

As for `C[N-]c1nnnn1C.[Au+].c1ccc([PH+](c2ccccc2)c2ccccc2)cc1`, the growth inhibition in test [1] (setting [7]) was 99% (active); in test [1] (setting [8]), 97% (active); in test [1] (at 50.0 µM), 96.3% (active); in test [2] (setting [7]) it was 99% (active); in test [2] (setting [8]), 95% (active); in test [2] (at 50.0 µM), 97.9% (active). In addition, the growth inhibition in test [3] (setting [7]) was 99% (active); in test [3] (setting [8]) it was 97% (active); in test [3] (at 50.0 µM) it was 97% (active); in test [4] (setting [7]), 96% (active); in test [4] (setting [8]) it was 95% (active); in test [4] (at 50.0 µM) it was 97.2% (active). The growth inhibition in test [5] (setting [7]) is 98% (active); in test [5] (setting [8]), 96% (active); in test [5] (at 50.0 µM) it was 96% (active); in test [6] (setting [7]), 97% (active); in test [6] (setting [8]), 94% (active); in test [6] (at 50.0 µM), 97% (active).

As for `CCCCC1C(=O)NC(=S)N(c2ccccc2)C1=O` (configuration not stated), the growth inhibition was -4% in test [1] (setting [7]); -1% in test [1] (setting [8]); -1.75% in test [1] (at 50.0 µM); -3% in test [2] (setting [7]); 11% in test [2] (setting [8]); -1.25% in test [2] (at 50.0 µM). In addition, the growth inhibition is 3% in test [3] (setting [7]); 17% in test [3] (setting [8]); 7.5% in test [3] (at 50.0 µM); -2% in test [4] (setting [7]); -7% in test [4] (setting [8]); 34.2% in test [4] (at 50.0 µM). Besides, the growth inhibition in test [5] (setting [7]) is 0%; in test [5] (setting [8]) it was 4%; in test [5] (at 50.0 µM), 11.1%; in test [6] (setting [7]), -9%; in test [6] (setting [8]) it was 1%; in test [6] (at 50.0 µM), 13.8%.

For the compound `Nc1ccc(N=Nc2ccccc2)cc1`, the growth inhibition in test [1] (setting [7]) was 1%; in test [1] (setting [8]), 76% (active); in test [1] (at 50.0 µM), 69.7%; in test [2] (setting [7]), -4%; in test [2] (setting [8]), 37%; in test [2] (at 50.0 µM) it was 17.6%. Further, the growth inhibition in test [3] (setting [7]) was 1%; in test [3] (setting [8]), 92% (active); in test [3] (at 50.0 µM), 37.4%; in test [4] (setting [7]), 5%; in test [4] (setting [8]), 50%; in test [4] (at 50.0 µM), 3.25%. Besides, the growth inhibition in test [5] (setting [7]) was 3%; in test [5] (setting [8]) it was 43%; in test [5] (at 50.0 µM), 37.4%; in test [6] (setting [7]), 1%; in test [6] (setting [8]), 78% (active); in test [6] (at 50.0 µM) it was 82.5% (active).

Turning to `O=c1c(O)c(-c2ccccc2)oc2ccccc12.[Pb]`, the growth inhibition in test [1] (setting [7]) is 3%; in test [1] (setting [8]), 97% (active); in test [1] (at 50.0 µM), 94.7% (active); in test [2] (setting [7]) it was -2%; in test [2] (setting [8]), 97% (active); in test [2] (at 50.0 µM), 92.6% (active). In addition, the growth inhibition was 6% in test [3] (setting [7]); 24% in test [3] (setting [8]); 98.4% (active) in test [3] (at 50.0 µM); -2% in test [4] (setting [7]); 98% (active) in test [4] (setting [8]); 47.8% in test [4] (at 50.0 µM). The growth inhibition was -6% in test [5] (setting [7]); 98% (active) in test [5] (setting [8]); 96.2% (active) in test [5] (at 50.0 µM); 8% in test [6] (setting [7]); 98% (active) in test [6] (setting [8]); 98.1% (active) in test [6] (at 50.0 µM).

For `[Cl][Pt+2][Cl].[NH-]C(c1ccccc1)C([NH-])c1ccccc1` (configuration not stated), the growth inhibition in test [1] (setting [7]) is -11%; in test [1] (setting [8]), 10%; in test [1] (at 50.0 µM), -22.9% and 11%; in test [2] (setting [7]), 2%; in test [2] (setting [8]), -8%; in test [2] (at 50.0 µM) it was -21.4% and 0.25%. Moreover, the growth inhibition in test [3] (setting [7]) is -10%; in test [3] (setting [8]), 9%; in test [3] (at 50.0 µM), 19% and 2.15%; in test [4] (setting [7]) it was -23%; in test [4] (setting [8]), -10%; in test [4] (at 50.0 µM), 18.6% and 21.9%. Moreover, the growth inhibition in test [5] (setting [7]) was -9%; in test [5] (setting [8]) it was 4%; in test [5] (at 50.0 µM) it was -2.7% and -2.2%; in test [6] (setting [7]), -6%; in test [6] (setting [8]), 2%; in test [6] (at 50.0 µM) it was -17.6% and 29.3%.

With `C1CN([PH+](N2CC2)N2CC2)CCO1.C1CN([PH+](N2CC2)N2CC2)CCO1.[I][Pt][I]`, the growth inhibition in test [1] (setting [7]) was 0%; in test [1] (setting [8]), 9%; in test [1] (at 50.0 µM), 36.8%; in test [2] (setting [7]) it was 2%; in test [2] (setting [8]), 5%; in test [2] (at 50.0 µM) it was 23.7%. The growth inhibition in test [3] (setting [7]) is 1%; in test [3] (setting [8]) it was 5%; in test [3] (at 50.0 µM) it was 52.2%; in test [4] (setting [7]), 4%; in test [4] (setting [8]), 1%; in test [4] (at 50.0 µM), 17.9%. Also, the growth inhibition in test [5] (setting [7]) was 1%; in test [5] (setting [8]), 15%; in test [5] (at 50.0 µM), 96.5% (active); in test [6] (setting [7]), 1%; in test [6] (setting [8]) it was 7%; in test [6] (at 50.0 µM), 6.4%.
